Sampled rows, rich in hits. Any-hit rate of the full collection: about 3.5%.
GPR151 ag = human GPR151 activation; Q8TDV0; PathHunter beta-arrestin GPR151 cells, luminescence; activation, % at 11.2 µM; 650,000 compounds, 1% hits; AID 1508602; in the data active means activation above about 4.9%;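 further: 0% = median of compound wells and 100% = cells with positive control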
MITF inh = inhibitors of human MITF; O75030; AlphaScreen MITF homodimerization, bead proximity signal; inhibition, % at 2.6 µM; 650,000 compounds, 0.91% hits; AID 1259374; in the data active means inhibition above about 50%;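 further: 0% = vehicle wells with protein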
Target sequence (O75030 whole entry, looked up): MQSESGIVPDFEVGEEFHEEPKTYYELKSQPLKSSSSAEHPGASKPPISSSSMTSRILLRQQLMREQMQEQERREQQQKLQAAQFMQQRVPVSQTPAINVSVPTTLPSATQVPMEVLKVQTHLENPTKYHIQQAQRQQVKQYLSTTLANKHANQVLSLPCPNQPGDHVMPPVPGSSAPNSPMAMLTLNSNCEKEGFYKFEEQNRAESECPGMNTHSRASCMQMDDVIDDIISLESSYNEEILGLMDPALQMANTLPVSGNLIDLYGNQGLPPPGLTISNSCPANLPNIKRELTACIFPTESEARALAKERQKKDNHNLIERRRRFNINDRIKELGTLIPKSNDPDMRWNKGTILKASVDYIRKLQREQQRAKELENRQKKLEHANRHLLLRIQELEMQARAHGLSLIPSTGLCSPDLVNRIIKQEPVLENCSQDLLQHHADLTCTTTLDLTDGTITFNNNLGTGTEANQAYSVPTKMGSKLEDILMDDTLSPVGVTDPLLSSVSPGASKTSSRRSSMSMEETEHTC
FBW7 activator = human FBW7 E3 ligase activation, primary screen; Q969H0; AlphaScreen FBW7–phospho-cyclin E peptide binding, activator screen; normalized activity (activation), % at 26.1 µM; 650,000 compounds, 0.13% hits; in the data active means normalized activity above about 1.9%;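 further: purified mutant Fbw7 with reduced substrate affinity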
TEAD-YAP inh = TEAD-YAP interaction inhibition; HEK-TIYL cells, TEAD-Gal4/YAP UAS-luciferase luminescence; inhibition, % at 9.12 µM; 640,000 compounds, 1.4% hits; in the data active means inhibition above about 32%;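 further: 0% = median of test compound wells and 100% = reference inhibitor wells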
Starred values were filed as active, the others as inactive; ! = not active in a repeat.

SMILES	GPR151 ag	MITF inh	FBW7 activator	TEAD-YAP inh
COc1cc(Nc2nc(Nc3cc(OC)c(OC)c(OC)c3)c3ncn(-c4ccsc4)c3n2)cc(OC)c1OC	2.6	1.7	0.2	50.5*
O=C(NC1CCCCCCC1)c1cc(F)c(F)cc1Cl	-1.1	0.1	0.0	-52.4
N#CC1=C(N)OC2=C(C(=O)CC(c3ccccc3)C2)C1c1c(Cl)cccc1[N+](=O)[O-] (stereo not drawn)	-0.8	12.3	1.1	41.3*
N/C(=N\O)c1ccc(NC(=O)c2ccccn2)cc1	-5.4	3.4	-0.1	32.1*
COc1ccc(N2CCN(C(=O)c3c[nH]c(=O)n(C)c3=O)CC2)cc1	0.3	-5.3	0.0	-6.1
CCOc1cc(C(=O)Nc2ccc(-c3ccn[nH]3)cc2)cc(OCC)c1OCC	-1.1	11.7	0.5	50.6*
CN(C)c1ccc(-c2nc(-c3ccc(Br)cc3)c(-c3ccc(Br)cc3)[nH]2)cc1	0.8	7.0	-0.1	3.3
CCOc1ccc(-c2nc(CSCC(=O)O)c(C)o2)cc1	0.9	-9.9	0.1	98.4*
O=c1cc(Nc2ccc3c(c2)OCCO3)[nH]c(=O)n1C1CCCCC1	1.0	10.8	-0.3	58.2*
O=C(Nc1ccc2c(c1)OC(F)(F)O2)c1ccc(Cl)c([N+](=O)[O-])c1	0.2	10.1	-0.1	34.1*
Cc1ccc(NC(=O)N(CCCN(C)C)Cc2cc3cc4c(cc3[nH]c2=O)OCO4)cc1	-1.6	-4.2	-0.3	-3.3
O=C(NCCS(=O)(=O)N1CCN(Cc2ccccc2)CC1)c1c(F)cccc1F	0.2	-25.0	0.3	-4.8
COc1ccc(NC(=O)CSc2nc3ccccc3o2)cc1	2.6	-2.6	0.6	-54.8
CCOc1ccc(C2C(C(=O)OC)=C(C)NC3=C2C(=O)CC(c2ccc(OC)c(OC)c2)C3)cc1OC (stereo not drawn)	-0.5	-1.2	-0.1	40.6*
COc1cc(CN2CCN(Cc3cc(OC)c(OC)c(OC)c3)CC2)cc(OC)c1OC	2.0	9.9	0.2	-1.7
CCS(=O)(=O)c1ncc(Cl)c(C(=O)Nc2cccc(Cl)c2C)n1	0.7	11.9	0.0	57.4*
Cc1ccc2nc(-c3cc(N)ccc3Cl)oc2c1	-6.0	-7.3	-0.1	-25.6
CCNC(=O)[C@@H]1C[C@@H](NCc2ccc(F)c(F)c2)CN1Cc1ccc2ccccc2c1	0.3	14.6	-0.1	4.5
CC1=NN(c2ccccc2)C(=O)/C1=C\c1cccc2ccccc12	-1.2	17.6	-0.1	3.7
O=C(Cc1ccccc1)NCC(=O)N/N=C/C(Br)=C/c1ccccc1	0.2	-15.6	-0.1	-2.9
N#CC1=C(S)NC(=O)CC1c1ccccc1Cl (stereo not drawn)	-0.2	1.9	-0.3	0.5
CCCOc1ccc2nc(NC(=O)OC)[nH]c2c1	-1.2	-4.9	0.0	34.4*
CCCCCCSC1=C(C#N)C(c2cccs2)C(C(=O)Nc2ccccc2OC)=C(C)N1 (stereo not drawn)	-0.5	-0.9	0.2	4.1
COc1ccc(NC(=O)c2ccc(NC(=O)c3ccc(NC(=O)c4cccc(C)c4)cc3)cc2)cc1	1.7	-1.6	-0.1	1.6
COC(=O)c1cn[nH]c1NC(=S)Nc1c(C)cccc1C	-1.2	-0.7	-0.1	-6.5
SMILES	GPR151 ag	MITF inh	FBW7 activator	TEAD-YAP inh
NC(=O)NN1C(=O)/C(=C/c2ccco2)SC1=S	-0.4	68.7*	-0.8	-1.9
Cc1cccc(NC(=O)c2ccc(CN3CCc4ccccc4C3)cc2)c1	-0.3	-2.5	-0.2	36.4*
COc1cc2c(cc1NC(=O)c1ccccc1Cl)oc1ccccc12	0.2	-13.9	0.1	-41.3
CC/C(C)=N\NC(=O)c1ccc(N)cc1	0.7	7.4	0.0	-25.2
COc1ccc(/C=C2\C(=O)N(c3cccc(C(=O)O)c3)N=C2C)cc1OC	1.1	12.1	-1.3	-10.3
O=[N+]([O-])c1cccc(NC(c2ccco2)c2ccc3cccnc3c2O)c1 (stereo not drawn)	2.3	82.2*	-1.9	74.6*
Cc1ccccc1Cn1cnc2sc3c(c2c1=O)CCCC3	-0.1	2.6	0.1	51.3*
CCn1nnc2c(N3CCN(c4cccc(Cl)c4)CC3)ncnc21	0.0	13.1	0.7	11.7
CCOc1ccccc1C(=O)Nc1ccsc1C(=O)OC	0.7	0.3	0.1	54.6*
O=C(O)C1Nc2c(F)cccc2C2C=CCC12 (stereo not drawn)	-0.9	78.2*	-0.4	8.5
CCOc1ccc(NC(=O)CSc2nc(=O)n(CCN(C)C)c3c2CCCC3)cc1	-0.4	1.4	0.2	-0.2
CC12C=CC3(CN(Cc4ccccc4)C(=O)C3C1C(=O)NC1CCCc3ccccc31)O2 (stereo not drawn)	0.1	-5.7	0.1	-6.7
COc1cc(-c2cn3c(NC(=O)c4ccncc4)c(C)nc3cn2)cc(OC)c1OC	-0.5	-18.6	0.0	1.8
COc1ccc(-c2c(C)oc3cc(OS(C)(=O)=O)ccc3c2=O)cc1	0.5	3.1	-0.1	36.9*
COc1ccc2oc(=O)c(C(=O)Nc3cc(C)ccn3)cc2c1	1.4	-5.0	-0.1	33.9*
CCC(C)N1C(=O)S/C(=C/c2cc(C)n(-c3ccccn3)c2C)C1=O (stereo not drawn)	2.1	7.4	-0.1	40.9*
O=C(O)c1ccc(-c2ccc(/C=C3/NC(=O)N(Cc4ccc(Br)cc4)C3=O)o2)cc1	-0.3	40.3	0.0	4.9
O=C(CSc1nnc(-c2cccnc2)s1)Nc1ccnc2ccccc12	-0.5	-10.8	-0.4	47.8*
Cc1sc2nc(-c3cccnc3)nc(NCCSCc3ccco3)c2c1C	0.1	2.8	-0.2	67.9*
c1ccc(-c2cnc3ccc(NCc4ccccn4)nn23)cc1	0.0	-3.7	-0.1	38.9*
Cc1n[nH]c(=O)nc1N/N=C/c1ccccc1Cl	-6.8	-0.7	0.0	-2.9
O=C(O)C1SCCN1c1ccccc1 (stereo not drawn)	-0.8	1.2	-0.1	1.2
O=C(/C=C/c1ccc([N+](=O)[O-])cc1)n1nnc2ccccc21	2.0	0.5	0.0	6.1
CCc1nn2cc(-c3ccc(F)cc3)nc2s1	-10.0	9.2	0.2	39.6*
CC1=C(C(=O)O)N2C(=O)C(NC(=O)CCn3ncc([N+](=O)[O-])c3C)C2SC1 (stereo not drawn)	0.0	4.5	0.0	-2.5
COc1ccc(CCNc2ncnc3ccc(I)cc23)cc1OC	4.0	8.5	-0.3	73.9*
CCOC(=O)c1cc(NC(=O)Cn2cc(C=O)c3ccccc32)ccc1Cl	1.1	14.9	0.0	35.2*
Cn1cc(-c2ccc3cnc(Nc4ccc(-n5cnc(N6CCOCC6)n5)cc4)nc3c2)cn1	1.7	10.0	-0.1	96.2*
CN1C(=O)/C(=C/c2cc(Br)ccc2O)NC1=S	1.2	-28.4	0.1	80.0*

Compound activity deposited in PubChem BioAssay by The Scripps Research Institute Molecular Screening Center.
